Laboratory results published in PubChem BioAssay AID2314 (National Center for Advancing Translational Sciences (NCATS), 2010).
Hit rate of the full screen: of about 300,000 compounds, about 37,000 (12%) were called active. This is one part of a sample in which actives are shown more often than they occur. Unmarked numbers belong to inactive results. No stated cut-off is given here; in the data, active means max response mostly above about 13% (no sharp cut-off); inactive means mostly below about 14%.

assay: Cycloheximide Counterscreen for Small Molecule Inhibitors of Shiga Toxin; conditions: cell reporter, cycloheximide protein synthesis inhibition counterscreen; active compounds read high; further: read at 38.3 µM for the half of the compounds with a filed dose; 0% is about no effect

SMILES	max response
CCOc1ccc(C2NC(=S)NC3=C2CCc2ccccc23)cc1 (centres undefined)	54.2% (active)
CCOC(=O)c1cc(C(=O)Nc2ccc(S(=O)(=O)Nc3ccc(OC)cc3)cc2)nn1C	3.41%
CN(CC(=O)Nc1cccc(F)c1)CC(=O)Nc1cccc([N+](=O)[O-])c1	13.6%
O=C(CCc1ccccc1)NNC(=O)c1ccc(Br)cc1	5.92%
COc1ccc(/C=N/NC(=O)Nc2ccc3nsnc3c2)c(OC)c1	-1.93%
COc1cccc(C(=O)N2CCC(n3nccc3NC(=O)C3CCOC3)CC2)c1 (centres undefined)	2.44%
NS(=O)(=O)c1ccc(CNC(=O)c2cccc(Oc3ccccc3)c2)cc1	1.56%
COc1ccc(CN2CC(C(=O)NCCc3ccc(Cl)cc3)CC2=O)cc1 (centres undefined)	-3.25%
CC(C)(C)NC(=O)c1ccc(Cn2cc(C(F)(F)F)ccc2=O)cc1	-2.26%
O=C(c1ccccc1F)N1CCN(S(=O)(=O)c2ccc(Br)cc2)CC1	-10.6%
Cn1c(=O)oc2cc(S(=O)(=O)NCCC(=O)NCc3ccccc3Cl)ccc21	-6.54%
CSc1ccccc1N1CCN(CCCCCC(=O)NC2CCCc3ccccc32)CC1 (centres undefined)	-7.34%
O=C(CSc1nc2ccccc2o1)N/N=C/c1ccccc1C(=O)O	13.7% (active)
CCc1nc2nc(C)c(NS(=O)(=O)c3ccc4c(c3)CCCC4)c(=O)n2[nH]1	1.61%
Cc1oc2c(C)c3oc(=O)c(CC(=O)N[C@@H](CC(C)C)C(=O)N[C@@H](Cc4ccccc4)C(=O)O)c(C)c3cc2c1C	-3.89%
COc1ccc(C(C(O)C(=O)c2c[nH]c3ccccc23)N2CCN(c3ccccc3)CC2)cc1 (centres undefined)	11.6% (active)
COC(=O)Cn1cc(C(=O)c2cccs2)c2ccccc21	-0.264%
Cc1ccc(C)c(S(=O)(=O)N2CCCOC2CNC(=O)C(=O)NC2CCCCC2)c1 (centres undefined)	7.6%
Cc1ccnc(N2C(=O)c3ccc([N+](=O)[O-])cc3C2=O)c1	-0.576%
O=C(O)c1cccc(N2C(=O)Nc3ccccc3N2O)c1	24.6% (active)
COc1ccccc1N1CC(C(=O)Nc2nnc(SCC(=O)NC(C)C)s2)CC1=O (centres undefined)	-0.494%
CCN(CC)S(=O)(=O)c1ccc2nc(COC(=O)c3n[nH]c4ccccc34)[nH]c2c1	-0.99%
O=C(Nc1ccccc1)c1ccc2nsnc2c1	29.1% (active)
O=C(Cc1ccccc1)Nc1cccc(NC(=O)c2ccccc2)c1	-0.775%

SMILES	max response
Cc1cc(NC(=O)c2cccc(N3C(=O)CCC3=O)c2)no1	-2.26%
COc1ccc(NC(=O)CSCc2ccc([N+](=O)[O-])cc2)cc1OC	-3.9%
Cc1cc2c(cc1C)NC(c1ccccn1)C1=C(CC(C)(C)CC1=O)N2 (centres undefined)	28% (active)
O=C(Nc1cccc(-c2nnc(-c3ccccc3)o2)c1)C1CCCO1 (centres undefined)	37.3% (active)
CCc1ccccc1N(CC(=O)NCC1CCCO1)C(=O)CCC(=O)Nc1nccs1 (centres undefined)	-4.73%
COc1ccc(C(=O)C2CCCN(Cc3cccn3-c3ccccn3)C2)c(C)c1 (centres undefined)	-2.02%
COC(=O)c1c(C)oc(C)c1S(=O)(=O)NCc1ccc(Cl)cc1	-1.57%
O=C(NCCCN1CCCCCC1)c1ccc(N2CCCC2=O)cc1	-4.57%
Nc1cccc(CCc2nc3ccccc3[nH]2)c1	24% (active)
Cc1nn(C)cc1C(=O)NNC(=S)Nc1ccc(Cl)cc1	-3.2%
CC1=NN(Cc2ccccc2)C(=O)/C1=C/c1ccc(N(C)C)cc1	3.72%
COc1cccc(C(O)c2nc3ccccc3n2C)c1 (centres undefined)	-2.8%
O=c1[nH]c(NCCO)nnc1Cc1ccc(Cl)cc1	-3.78%
CC(C)c1ccc(S(=O)(=O)N2CCN(C(=O)c3ccc(N4CCCC4)c([N+](=O)[O-])c3)CC2)cc1	21.7%
COc1cc(CCC(=O)N2CCN(c3ccccc3Cl)CC2)cc(OC)c1OC	-5.65%
O=C(CN1CCCCCC1)Nc1ccc(Br)cc1Br	15.8%
CC(=O)Nc1ccc(-c2cn3cccnc3n2)cc1	25.4% (active)
CCOC(=O)C1=C(O)/C(=C/c2cc(C)n(-c3ccccc3)c2C)N=C1C	10.2% (active)
CC(=O)Oc1ccc2c(=O)oc(-c3ccc([N+](=O)[O-])cc3)nc2c1	1.51%
COc1ccc(C2=NOC(COC(=O)c3ccc4ccccc4n3)C2)cc1 (centres undefined)	12.5%
CCN(CC)S(=O)(=O)c1cccc(C(=O)Nc2ccccc2)c1	17.1% (active)
C/C(=N\NC(=O)c1ccccc1F)c1ccccn1	31.8% (active)
NC(=O)C1CCN(Cc2nc3c(Br)cc(Br)cc3c(=O)[nH]2)CC1	4.18%
COc1ccc(-c2nc3n(c2Br)CCC3)cc1	45.3% (active)

SMILES	max response
Cc1nc2nc(SCC(=O)Nc3cccc(F)c3)[nH]c2cc1Br	1.17%
COc1ccc(NC(=O)c2cccc(NC(=O)c3ccco3)c2)c(OC)c1	-3.4%
COc1cc(OC)cc(C(=O)N[C@H](C(=O)Nc2nc3ccccc3[nH]2)C(C)C)c1	0.422%
O=C(CSc1ccccc1)Nc1ccc(C(=O)Nc2cccc(O)c2)cc1	32.4% (active)
COc1ccccc1N1CCN(/N=C/c2ccc(O)cc2O)CC1	20% (active)
CC1=C/C(=N\S(=O)(=O)c2ccccc2)C(C(C)C)=CC1=O	-2.83%
O=C(Nc1cccc(S(=O)(=O)N2CCCCC2)c1)c1ccc2c(c1)OCO2	-2.46%
Cc1ccc2occ(/C=N/NC(=O)c3ccccc3C)c(=O)c2c1	9.31%
CC(=O)CCS(=O)(=O)c1ccc(C)c(C)c1	27.6% (active)
O=C(Nc1ccccc1)OCc1cc(-c2ccc(Cl)cc2)on1	-2.77%
O=C(O)COc1ccc(-c2nccc(-c3cccs3)n2)cc1	-3.38%
CCN(CC)C(=O)CSc1nnc(-c2cnccn2)n1-c1ccc(C)cc1	0.416%
C/C(=N\NC(=O)c1ccc(C)cc1)C1C(=O)c2ccccc2C1=O	23.4% (active)
COc1cc(CCC(=O)OCC(=O)Nc2cccc(S(N)(=O)=O)c2)cc(OC)c1OC	-3.66%
COc1ccc(/C=C2\CCc3ccccc3C2=O)c(OC)c1OC	35.6% (active)
[O-][n+]1onc2c1CCc1[nH]c(-c3ccccc3)nc1-2	-2.38%
CC(C)CNC(=O)C(=O)NCc1ccccc1	-1.62%
COCCCn1c(SCc2cccc(OC)c2)nc2cc(OC)c(OC)cc2c1=N	6.77%
O=C(Nc1ccccc1N1CCOCC1)c1ccc(OCc2cscn2)cc1	-3.59%
Cc1cc(O)cc(O)c1C(=O)Cc1cnn(-c2ccccc2)c1	14%
Cc1ccc(NC(=O)c2ccc(S(=O)(=O)NCC3CCCO3)cc2)cc1C (centres undefined)	9.52%
Cc1ccc(C)c(S(=O)(=O)N2CCN(CC(=O)Nc3ccc([N+](=O)[O-])cc3)CC2)c1	-0.724%
Cc1cccc2c1N(CCOc1ccccc1)C(=O)C2=O	8.28%
Cc1ccc(N(C(=O)CNC(=O)c2ccco2)C(C(=O)NC2CCCC2)c2ccncc2)cc1 (centres undefined)	-1.23%

SMILES	max response
O=C(NCCc1c[nH]c2ccccc12)C1CCN(Cc2ccc(Br)cc2)CC1	-1.22%
CCc1ccc(CNC(=O)C2CCN(c3nnc(C)c4c(C)n(-c5ccc(C)cc5)nc34)CC2)cc1	-4.27%
COCCOC(=O)c1[nH]c2c(c1C)C(=O)CC(c1ccc(OC)cc1)C2 (centres undefined)	7.29%
CC(OC(=O)CN1C(=O)COc2ccccc21)C(=O)NCc1ccc(F)cc1 (centres undefined)	-2.2%
COc1ccc(C(=O)OCC(=O)NCCCc2ccccc2)cc1OC	0.591%
Cc1ccnc(NC(=O)CCCOc2ccccc2)c1	9.11%
O=C(Nc1ccc(Cl)cc1)Nc1nnc(/C=C/c2ccccc2)s1	6.47%
CC(=O)Nc1ccc(S(=O)(=O)N2CCN(CCCOc3cc(C)ccc3C)CC2)cc1	-1.97%
COc1ccccc1C(=O)Oc1ccc(N2C(=O)CCC2=O)cc1	-4.08%
O=[N+]([O-])c1cc([N+](=O)[O-])c2cccnc2c1O	5.27%
O=C(O)c1ccccc1-c1ccccc1C(=O)Nc1cccc2ccccc12	-3.02%
COC(=O)c1ccc(S(=O)(=O)N2CCc3ccccc3C2)cc1	-0.876%
COC(=O)c1c(NC(=O)CCCC(=O)O)sc2c1CCCCC2	1.25%
COc1ccc2ccccc2c1CNc1nnnn1C	-2.6%
CCC(C)N1C(=O)S/C(=C/c2ccc(Sc3nc4ccccc4[nH]3)o2)C1=O (centres undefined)	8.57%
CC(C(=O)Nc1ccc(F)c(F)c1F)N1CCCCCC1 (centres undefined)	-2.23%
CCN1CCN(C(=O)c2ccccc2N(C)S(=O)(=O)c2ccc(C)cc2)CC1	-3.44%
O=C1CCCC(O)=C1N=Nc1ccc2ncsc2c1	49.2% (active)
O=C(Nc1ccnn1C1CCN(C/C=C/c2ccc(F)cc2)CC1)C1CCCC1	-1.88%
C=CCn1c(CNC(=O)c2ccco2)nnc1SCC(=O)c1ccc(OC)cc1	0.446%
COc1ccc(CCNCc2c(-c3ccccc3)n(C)c3ccccc23)cc1	-3.43%
Cc1ccc(S(=O)(=O)N(CC(=O)Nc2cccnc2)c2ccc(Br)cc2)cc1	18.2%
